In PubChem BioAssay (NCI):
This is part of a sample that, as a whole, favours compounds with a hit. Of some 83,000 tested, about 20% had one in any assay.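 Activity criterion: percent growth below 10, measured after cells in 96-well plates were exposed to a single compound concentration for 48 hours.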 A number with no mark means an inactive call. Activity calls are given as the source filed them.

Experiments:
Assay in all cases: NCI-60 one-dose screen, 48 h (100 = growth as untreated, 0 = no growth, -100 = all killed)
Conditions in all cases: 10 µM unless noted
SR leukemia = system: SR leukemia
RPMI-8226 leukemia = system: RPMI-8226 leukemia
OVCAR-8 ovarian = system: OVCAR-8 ovarian
OVCAR-5 ovarian = system: OVCAR-5 ovarian
OVCAR-4 ovarian = system: OVCAR-4 ovarian
OVCAR-3 ovarian = system: OVCAR-3 ovarian
HS 578T breast = system: HS 578T breast
NCI/ADR-RES ovarian = system: NCI/ADR-RES ovarian
T-47D breast = system: T-47D breast
MDA-MB-435 melanoma = system: MDA-MB-435 melanoma
SW-620 colon = system: SW-620 colon
MCF7 breast = system: MCF7 breast
HCT-116 colon = system: HCT-116 colon
HCC-2998 colon = system: HCC-2998 colon
KM12 colon = system: KM12 colon
SK-OV-3 ovarian = system: SK-OV-3 ovarian
BT-549 breast = system: BT-549 breast
IGROV1 ovarian = system: IGROV1 ovarian

| SMILES | growth (SR leukemia) | growth (RPMI-8226 leukemia) | growth (OVCAR-8 ovarian) | growth (OVCAR-5 ovarian) | growth (OVCAR-4 ovarian) | growth (OVCAR-3 ovarian) | growth (HS 578T breast) | growth (NCI/ADR-RES ovarian) | growth (T-47D breast) | growth (MDA-MB-435 melanoma) | growth (SW-620 colon) | growth (MCF7 breast) | growth (HCT-116 colon) | growth (HCC-2998 colon) | growth (KM12 colon) | growth (SK-OV-3 ovarian) | growth (BT-549 breast) | growth (IGROV1 ovarian) [%] |
| --- | --- | --- | --- | --- | --- | --- | --- | --- | --- | --- | --- | --- | --- | --- | --- | --- | --- | --- |
| COc1cc(/C=C/c2cc(/C=C/c3ccc(O)c(OC)c3)n(C(=O)c3ccc(Cl)cc3)n2)ccc1O | 3.07% (active) | -16.1% (active) | 29.1% | 79.9% | 36.5% | 7.65% (active) | 10.1% | 21.9% | 11.2% | -45.2% (active) | 16.4% | 20.1% | 0.953% (active) | 52% | 10.8% | – | – | – |
| O=C(Nc1nc2c(C(F)(F)F)cccc2s1)c1cc(Cl)ccc1O | 7.18% (active) | -22.7% (active) | 6.2% (active) | 29.3% | 21.8% | 10.1% | – | 1.26% (active) | -1.67% (active) | 5.71% (active) | 12.2% | 7.63% (active) | -1.3% (active) | 19.3% | 10.5% | -8.89% (active) | -13.4% (active) | – |
| Oc1c(N=Nc2nn[nH]n2)ccc2ccccc12 | 106% | 89.3% | 91% | 97.3% | – | 71.6% | 91% | 96.2% | 97.7% | 67.7% | 101% | 73.7% | 76.5% | 103% | 80.1% | 97.7% | 83.2% | 78.5 |
| COc1ccc(CNC(=O)c2c(C)n([O-])c3cc(F)c(F)cc3[n+]2=O)cc1 | 37.5% | 86% | 88% | 99.5% | 116% | 56% | 97.3% | 108% | 67.8% | 106% | 71.1% | – | 97.8% | -73.5% (active) | 96.1% | 111% | 80.3% | – |
| COc1cc(/C(Cl)=C/C=C/C(=O)c2c(C)[n+]([O-])c3ccc(Cl)cc3[n+]2[O-])cc(OC)c1OC | 2.04% (active) | 19% | – | 81.8% | 34.1% | 33.7% | 17.4% | 31.1% | 22.3% | 6.9% (active) | 1.65% (active) | 0.61% (active) | 2.9% (active) | 83.2% | 33% | 69.5% | 36.5% | 37.2 |
| CCCn1c(N)c(C(=O)CNc2ccc(I)cc2)c(=O)[nH]c1=O | 139% | 29.1% | 49.5% | 137% | 74.4% | 64.9% | 44.3% | 77.1% | 94.9% | 51.1% | 35.3% | – | 32.3% | 74.2% | 43.7% | 56% | 61.4% | – |
| CCCCNCCCN(CCCC)CCCNCCCC | 108% | 99.6% | 96% | 108% | – | 107% | 80.2% | 99.9% | 105% | 94.3% | 101% | 95.8% | 90.9% | 103% | 107% | 100% | 97.2% | 99.5 |
| C=C(CN1CCc2c([nH]c3ccccc23)C1)c1ccc(C(=O)Nc2ccon2)cc1 | 80.9% | 78.4% | 78.2% | 90.2% | 85.5% | 92.6% | 94.4% | 99.9% | 22.8% | 101% | 102% | 87.7% | 91.9% | – | 141% | 61.8% | – | – |
| COc1c(Br)cc(C(c2cc(Br)c(OC)c(Br)c2)c2ccccc2C(=O)O)cc1Br | 80.9% | 88.7% | 102% | 99.1% | – | 109% | 101% | 98.8% | 93.6% | 104% | 99.9% | 96.5% | 90.2% | 97.8% | 103% | 106% | 82.8% | 95.7 |
| CN1C(=O)C(C2=NN(C=O)C(c3ccc(F)cc3)C2)C(=O)N(C)C1=O (configuration not stated) | 101% | 95.8% | 98.9% | 97.1% | 102% | 99.9% | – | 99.2% | 92.9% | 102% | 98.8% | 93.4% | 98.7% | 97.5% | 99.9% | 94.6% | 102% | – |
| CCCCCCCCCCOC(C)=O | 98.6% | 99.1% | 101% | 101% | 103% | 110% | 101% | 111% | 100% | 106% | 106% | – | 112% | 109% | 113% | 110% | 118% | – |
| CCOC1Oc2ccccc2C(=O)/C1=N/c1nccs1 (configuration not stated) | 57.1% | 36.3% | 114% | 99.1% | 94.5% | 64.7% | 90.3% | 87.9% | 66.5% | 104% | 87.1% | – | 92.9% | 99.7% | 93.5% | 97.7% | 77.1% | – |
| COc1ccc(-c2cc(-c3cccnc3)nc3sc(C(=O)Nc4ccccc4)c(N)c23)cc1OC | 52.3% | 0.963% (active) | 58.8% | 86.8% | 80.1% | 71.4% | 28.4% | 54.4% | 55.8% | 76.1% | 85.5% | 65.4% | 50.5% | 80.3% | 61.3% | – | – | 68.9 |
| NS(=O)(=O)N(c1cc(C(F)(F)F)cc(C(F)(F)F)c1)C1CCN(Cc2ccc(C(F)(F)F)cc2)CC1 | -6.79% (active) | 31.7% | – | 38.6% | 31.6% | 15% | 25.2% | 58.2% | 29.5% | -60.4% (active) | 19.9% | 9.31% (active) | 2.21% (active) | 3.6% (active) | 12.9% | 4.55% (active) | 37.4% | 21.7 |
| O=c1ncc(-c2ccc(C(F)(F)F)cc2)c(NC2CCCCCC2)[nH]1 | 69% | 5% (active) | – | 91.3% | 53.5% | -2.84% (active) | 68.6% | 102% | 32.5% | 45.3% | 46.5% | 40.4% | 39.1% | 98.1% | 33.4% | 83.9% | 72.7% | 51 |
| Oc1ccccc1/C=N/N1CCCCCC1 | 99.3% | 99.6% | 116% | 105% | – | 108% | 114% | 101% | 102% | 99.9% | 108% | 83.8% | 102% | 95.8% | 103% | 112% | 97.9% | – |
| O=C1C(=O)c2c(nc3ccc(Cl)cn23)-c2ccccc21 | -86.5% (active) | -53.7% (active) | -100% (active) | -100% (active) | -100% (active) | -96% (active) | -33.8% (active) | -41.1% (active) | -55.8% (active) | -89.5% (active) | -100% (active) | -88% (active) | -95.3% (active) | -95.8% (active) | -68.7% (active) | -100% (active) | – | – |
| COc1ccc(-c2cc(-c3cccnc3)nc(S(=O)(=O)CC(=O)Nc3ccc(C)cc3)c2C#N)cc1OC | 77.4% | 79.8% | 91.6% | 120% | 90.3% | 95.4% | 81.9% | 86.8% | 64% | 98.6% | 98.3% | 88.4% | 85.8% | 91.9% | 95.9% | – | – | 107 |
| CC(=O)Nc1ccc(C(=O)COc2ccc(/C=C3\CCc4ccccc4C3=O)cc2)cc1 | 84.4% | 83.3% | 98.8% | 101% | 104% | 111% | 99% | 96.2% | 91% | 122% | 113% | 122% | 106% | 118% | – | 117% | – | – |
